# Assay outcomes from PubChem.
# Shown are actives, neighbours in structure and some others; about 1.1% of the full set was active somewhere.
# PrP 5UTR inh: inhibition of PrP 5' UTR reporter expression | cell-based PrP 5' UTR mRNA reporter, plate reader | inhibition, % (test concentration not listed) | 340,000 tested, 0.35% active; in the data active = inhibition above about 52%; also: 0 = median of the neutral control wells
# PfHsp40 yeast: rescue of yeast from PfHsp40 toxicity, primary screen, S. cerevisiae, ATP luminescence; growth rescue, % at 12.5 µM; 340,000 tested, 0.68% active; AID 504582, 2011; S. cerevisiae expressing PfHsp40, growth rescue; in the data active = growth rescue above about 28%, passing the limit was not always enough;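 also: yeast W303a lacking pdr1 and pdr3 grown in galactose medium; growth measured after three days at 30 °C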
# Yp Topo-I inh: Yersinia pestis topoisomerase I inhibitors, primary screen, biochemical, cleavage product accumulation, plate reader, single point; activity, % at 10 µM; 360,000 tested, 0.064% active; Y. pestis Topo-I cleavage product accumulation; DNA topoisomerase I (Yersinia pestis CO92); in the data active = activity above about 50%, passing the limit was not always enough
# FadD28 binding: inhibitors of FadD28 bisubstrate probe binding, primary screen, biochemical, fluorescence polarization, single point; Mycobacterium tuberculosis FadD28 fatty-acid-AMP ligase; 360,000 tested, 0.22% active; inhibition, % at 12.5 µM; in the data active = inhibition above about 8.5%, passing the limit was not always enough
# BioA inh: M. tuberculosis BioA enzyme inhibitors, primary screen, biochemical, plate reader, single point, HTS. 360,000 tested, 0.096% active. purified M. tuberculosis BioA enzyme. inhibition, % at 9.99 µM. AID 602481, 2012; in the data active = inhibition above about 40%
# * marks the source's active call; other numbers are inactive results; i = inactive; nt = no result given.
SMILES,PrP 5UTR inh,PfHsp40 yeast,Yp Topo-I inh,FadD28 binding,BioA inh
C[C@@H]1CN([C@H](C)CO)C(=O)CCCn2nncc2CO[C@@H]1CN(C)C(=O)Nc1ccc(C(C)(C)C)cc1,nt,nt,nt,nt,1.1
CC(=C/c1ccc(C(C)C)cc1)/C=N/NC(=O)CSc1ccccn1,-57.5,13.0,60.7*,0.0,nt
COc1ccccc1NCC(=O)c1ccc(Cl)cc1,-10.9,-0.6,98.1*,0.8,nt
COC(=O)c1nnn(CC(=O)Nc2cccc(OC)c2)c1C(=O)OC,-0.1,80.0*,1.2,1.5,0.5
CCN(Cc1ccccc1)C(=O)CN1C(=O)c2ccccc2C1=O,-11.1,-0.2,-16.0,-0.6,-0.6
C[C@H]1CN([C@@H](C)CO)C(=O)Cc2cc(NS(=O)(=O)c3cn(C)cn3)ccc2O[C@@H]1CN(C)S(C)(=O)=O,nt,nt,nt,nt,-0.4
CC(C)(C)c1csc(NC(=O)Cn2c(=O)oc3ccccc32)n1,-19.0,-0.9,-2.3,11.1*,8.1
Cc1ccccc1CC(=O)N1CCOCC1,-32.5,-1.4,3.4,-3.4,-0.5
C=CCn1c(=O)c(C(=O)NCc2ccccc2)c(O)c2ccccc21,-18.3,128.8*,27.3,-2.9,-0.3
Cc1ccc(/C=N\NC(=O)COc2ccc(C)cc2[N+](=O)[O-])cc1,-29.3,-0.1,32.5,-5.0,nt
CCC(=O)N[C@@H]1CC[C@@H](CCn2cc(-c3cccc(OC)c3)nn2)O[C@@H]1CO,nt,nt,nt,nt,3.5
Cc1cccc(Oc2ncnc(N)c2[N+](=O)[O-])c1C,-9.9,-1.5,-5.5,-2.0,-2.0
Cc1noc(C)c1S(=O)(=O)Nc1ccc2c(c1)C(=O)N([C@@H](C)CO)C[C@H](C)[C@@H](CN(C)CC1CCCCC1)OCCCC[C@H](C)O2,nt,nt,nt,nt,-1.1
COC(=O)c1ccc(C2C(Oc3ccc(OC)cc3)C(=O)N2CCc2ccc(F)cc2)cc1 (configuration not stated),-10.0,-0.2,66.9*,-0.5,nt
Cc1ccccc1NC(=O)CN1C(=O)NC(C)(c2ccc3c(c2)OCO3)C1=O (configuration not stated),-13.9,35.3*,1.9,0.4,0.4
CO[C@H]1CN(C)C(=O)c2cc(NS(C)(=O)=O)ccc2OC[C@@H](C)N(C(=O)C2CCOCC2)C[C@H]1C,nt,nt,nt,nt,-0.7
CCCNC(=O)[C@@H]1[C@@H](CO)[C@@H]2Cn3c(ccc(-c4ccccc4)c3=O)[C@H]1N2C(=O)Nc1ccccc1,nt,nt,nt,nt,-1.0
Cc1cc(/C=C2\C(=O)NC(=O)N(Cc3ccccc3)C2=O)c(C)n1-c1ccc(Cl)c(C(=O)O)c1,-26.1,-0.4,-5.6,16.0*,nt
Cc1cc(C(=O)COC(=O)CC2Sc3ccccc3NC2=O)c(C)n1-c1cccc(C(F)(F)F)c1 (configuration not stated),-32.5,8.2,43.6,-1.4,-1.8
CS(=O)(=O)Nc1ccc2c(c1)[C@H]1C[C@@H](CC(=O)NCc3cccc(F)c3)O[C@@H](CO)[C@H]1O2,nt,nt,nt,nt,0.6
CCCCC(=O)NC(c1ccc(N(C)C)cc1)c1ccc2cccnc2c1O (configuration not stated),41.7,508.7*,-6.7,1.9,0.3
N#Cc1ccc(-c2c(-c3ccccc3)ncc3cc(F)ccc23)cc1,-38.0,124.4*,7.5,-2.6,-0.8
C[C@H](CO)N1C[C@H](C)[C@@H](CN(C)C(=O)CCC(F)(F)F)OCCCC[C@H](C)Oc2ccc(NS(=O)(=O)c3ccc(Cl)cc3)cc2C1=O,nt,nt,nt,nt,2.2
CC1(C)Oc2ccc(NC(=O)C3COc4ccccc4O3)cc2O1 (configuration not stated),-45.1,40.7*,3.8,-1.1,0.0
O=C(C[C@H]1CC[C@H]2[C@@H](COC[C@@H](O)CN2CCC(F)(F)F)O1)NCc1ccc(Oc2ccccc2)cc1,nt,nt,nt,nt,0.7
SMILES,PrP 5UTR inh,PfHsp40 yeast,Yp Topo-I inh,FadD28 binding,BioA inh
CN(C)CC(=O)Nc1ccc2c(c1)[C@H]1C[C@H](CC(=O)NCc3ccncc3)O[C@H](CO)[C@H]1O2,nt,nt,nt,nt,0.6
Cc1cc2c(c(=O)n1Cc1cccnc1)C(c1ccccc1)C(C#N)=C(N)O2 (configuration not stated),-21.4,-0.5,-0.6,-1.1,47.6*
CCCn1nc(NS(=O)(=O)c2cccc3nonc23)c2cc3cccc(C)c3nc21,-2.1,3.4,15.7,9.9*,4.8
CCCN1[C@H](C(=O)NCCCN(C)C)[C@@H](CO)[C@@H]2Cn3c(ccc(C4=CCCCC4)c3=O)[C@@H]21,nt,nt,nt,nt,-2.4
Nc1ncnc2c1ncn2[C@@H]1O[C@H](CO)[C@@H](O)[C@H]1O,-18.1,-3.0,7.3,-1.2,-3.0
Nc1cc2c3ccccc3ccc2c2ccccc12,-113.4,249.1*,-23.7,-1.0,nt
c1ccc(Cn2cc(-c3cccnc3)cn2)cc1,-19.4,552.9*,5.3,1.3,1.0
CC(=O)Nc1ccc2c(c1)Cc1cc(N3C(=O)C=CC3=O)ccc1-2,-15.9,668.4*,10.1,-2.9,0.4
Cc1nn(C)cc1NC(=O)C[C@@H]1CC[C@H]2[C@H](COc3ccc(NC(=O)Nc4cccc(Cl)c4)cc3C(=O)N2C)O1,nt,nt,nt,nt,1.1
COC(=O)[C@@H]1[C@@H](CO)[C@@H]2Cn3c(ccc(-c4ccccc4)c3=O)[C@H]1N2CC1CCOCC1,nt,nt,nt,nt,-2.5
CN(C)c1ccc2c(c1)[C@@H]1C[C@H](CC(=O)NCC3CC3)O[C@H](CO)[C@@H]1O2,nt,nt,nt,nt,-3.5
O=C(NC[C@@H]1N[C@@H](CO)[C@@H]1c1ccc(-c2ccccc2F)cc1)c1ccccn1,nt,nt,nt,nt,0.1
O=C(Nc1ccc(Cl)cc1)NC1CCCCC1Cc1ccco1 (configuration not stated),-28.4,226.5*,-0.9,-8.6,-1.4
C[C@@H]1CN([C@@H](C)CO)C(=O)Cc2cc(NC(=O)Nc3cccc4ccccc34)ccc2O[C@H]1CN(C)Cc1ccc(C(F)(F)F)cc1,nt,nt,nt,nt,-1.9
C[C@@H]1CN([C@@H](C)CO)S(=O)(=O)c2ccc(C#Cc3ccc(F)cc3)cc2O[C@@H]1CN(C)C,nt,nt,nt,nt,0.7
CC(C)(O)CCCC(C)(O)c1ccc(C(=O)O)cc1O (configuration not stated),-4.6,54.9*,9.9,0.7,-0.2
COc1ccc(CNC(=O)COc2ccc(OC)cc2)cc1,-19.2,0.9,1.9,21.9*,-0.3
OCC[C@H]1C[C@H](O)[C@@H](O)[C@@]2(Cc3ccccc3CO2)O1,-10.1,-1.0,15.1,0.6,-0.3
Cc1cc(NS(=O)(=O)c2ccc(Nc3nc(-c4ccc(C)c(C)c4)cs3)cc2)no1,-17.0,-0.7,-10.1,1.0,nt
O=C(O)c1ccc(Cn2cc(/C=C\[N+](=O)[O-])c3ccccc32)o1,-12.7,0.6,1.8,1.0,-0.9
CC(C)NC(=O)Nc1ccc2c(c1)C(=O)N([C@@H](C)CO)C[C@@H](C)[C@@H](CN(C)Cc1ccccc1)OCCCC[C@@H](C)O2,nt,nt,nt,nt,-1.0
CN1C(=O)c2cc(NC(=O)Cc3ccccc3)ccc2OC[C@H]2O[C@@H](CC(=O)NC3CCC3)CC[C@H]21,nt,nt,nt,nt,-2.1
COc1cc(C(=O)ON=C2C3CC4CC(C3)CC2C4)cc(OC)c1OC,-27.5,324.5*,23.7,1.1,0.1
C=CCN(c1ccccc1)S(=O)(=O)c1cccc(C(=O)NNC(=O)c2ccccc2O)c1,-22.8,92.4*,-2.1,-0.8,0.1
